Measured values reported in PubChem BioAssay (NCATS).
Results filed as inconclusive are left out. A call without a number means that no potency is given here. Activity calls are given as the source filed them. Calls come from the whole dose curve; as a rule, active = well fitted inhibition curve with a large enough effect; inconclusive = small, poorly fitted or top-dose-only effect; inactive = flat fitted curve, though single readings scatter.

What follows are compounds tested against Aldehyde dehydrogenase, mitochondrial (Homo sapiens) (UniProt P05091) (assay: qHTS for Inhibitors of the Aldehyde Dehydrogenase Family (ALDH2) Primary screen (AID 2061308; note: nearly all actives have a fitted effect of over 55% in size)). Conditions: ALDH2 enzyme inhibition qHTS, 1536-well; series mostly up to 56 µM.
For `CN1CCc2cc3c(cc2[C@H]1[C@@H]1OC(=O)c2c1ccc1c2OCO1)OCO3`, the Potency was “inactive”. In the case of `CC(N[C@H]1C[C@H]1c1ccccc1)c1ccc2c(c1)OCCO2` (stereo not given in full), the Potency is reported as “inactive”. `Clc1ccc([C@]23CNC[C@H]2C3)cc1Cl` was tested, and the Potency was “inactive”. With `C[C@]12CC[C@H](O[C@@H]3O[C@H](CO)[C@@H](O)[C@H](O)[C@H]3O[C@@H]3O[C@H](CO)[C@@H](O)[C@H](O)[C@H]3O)CC1=CC[C@@H]1[C@@H]2CC[C@]2(C)[C@@H](C3=CC(=O)OC3)CC[C@]12O` the Potency was “inactive”. In the case of `CC(C)(O)[C@H]1O[C@H]2CC[C@@]3(C)[C@@](O)(CC[C@H]4Cc5c([nH]c6ccccc56)[C@@]43C)C2=CC1=O`, the Potency is reported as “inactive”. In the case of `CN1C(=O)N(c2ccc(C#N)c(C(F)(F)F)c2)C(=O)[C@@]1(CO)c1ccccc1`, the Potency is reported as “inactive”. `CCOc1ccc(Oc2ccc(OCc3cc(F)ccc3F)cc2)c(N)c1` was tested, and the Potency was “inactive”. In the case of `CC[C@@H]1/C=C/C=C/C[C@H](C)C(O)[C@](C)(O)C(=O)[C@H](C)C(O)[C@H](C)C(=O)[C@H](C)[C@@H](O)[C@H](C)/C=C/C(=O)O[C@H]2[C@@H](C)[C@@H](CC1)O[C@]1(O[C@H](C[C@H](C)O)[C@H](C)CC1=O)[C@@H]2C` (stereo not given in full), the Potency is reported as “inactive”. In the case of `N#CC(OC1OC(COC2OC(CO)C(O)C(O)C2O)C(O)C(O)C1O)c1ccccc1` (stereo not given), the Potency is reported as “inactive”. `CC(=O)OC[C@]12C[C@H](O)C(C)=C[C@H]1O[C@@H]1[C@H](O)[C@@H](OC(C)=O)[C@@]2(C)[C@]12CO2` was tested, and the Potency was “inactive”. For `Cc1sc2c(c1C)C(c1ccc(Cl)cc1)=NC(CC(=O)OC(C)(C)C)c1nnc(C)n1-2` (stereo not given), the Potency was “inactive”. For `CN(CC[C@H](N)CC(=O)N[C@H]1C=C[C@@H](n2ccc(N)nc2=O)O[C@@H]1C(=O)O)C(=N)N`, the activity change, negative = inhibition was -3.48% [at 11.2 µM] (inactive). For `C=CCN1CCC2(C)c3cc(O)ccc3C[C@H]1[C@H]2C`, the Potency was “inactive”. In the case of `CC[C@H]1C[C@H]2[C@@H]3CCC4=CC(=O)CC[C@@H]4[C@H]3CC[C@]2(C)[C@H]1O`, the Potency is reported as “inactive”. With `C/C1=C/[C@@H](C)C/C=C/[C@H]2[C@@H]3O[C@]3(C)[C@@H](C)[C@H]3[C@H](Cc4c[nH]c5ccccc45)NC(=O)[C@]32C(=O)/C=C\C(=O)[C@@H]1O` the Potency was “inactive”. `CN1CCN(c2nc3ccccc3nc2Cl)CC1` was tested, and the Potency was “inactive”. In the case of `COC1CC(O[C@H]2CC[C@@]3(C)C(=CCC4C3C(O)[C@@H](O)[C@]3(C)[C@@H](C(C)=O)CC[C@]43O)C2)OC(C)C1OC1CC(OC)C(OC2OC(C)C(O)C(O)C2O)C(C)O1` (stereo not given in full), the Potency is reported as “inactive”. With `C=C(C)[C@@H]1[C@H]2OC(=O)[C@H]1[C@]1(O)C[C@H]3O[C@]34C(=O)O[C@H]2[C@]14C` the Potency was “inactive”. With `O=C(N[C@H]1N=C(c2ccccc2F)c2cccc3c2N(CC3)C1=O)c1cc2ccccc2[nH]1` the Potency was “inactive”. For `COC(=O)C12C(=O)C(C)(O)C(=O)C1(C)C(C)=CC1C34CCC(OC3=O)C(C)(CO)C4CCC12C` (stereo not given), the Potency was “inactive”. In the case of `Oc1ccc2c(c1)C13CCCC[C@H]1[C@@H](C2)N(CC1CCC1)CC3`, the Potency is reported as “inactive”. In the case of `CC1=CC2/C=C(\C)CCC(O)C(O)/C=C/C(=O)OC23C(=O)NC(CC(C)C)C3C1C` (stereo not given), the Potency is reported as “inactive”. For `COCC(C(=O)OC1CC2CCC(C1)N2C)c1ccccc1` (stereo not given), the Potency was “inactive”. For `COc1ccc2c3c4n(c2c1)[C@@H](C=C(C)C)OOC(C)(C)C[C@@H]4N1C(=O)[C@@H]2CCCN2C(=O)[C@]1(O)[C@H]3OCC=C(C)C`, the Potency was “inactive”. `CCCCCCC1C(=O)O[C@H](C)[C@H](NC(=O)c2cccc(NC=O)c2O)C(=O)O[C@@H](C)[C@@H]1OC(=O)CC(C)C` (stereo not given in full) was tested, and the Potency was “inactive”. For `CC[C@@H](C)[C@H]1C(=O)O[C@H](C(C)C)C(=O)N(C)[C@@H](C(C)C)C(=O)O[C@H](C(C)C)C(=O)N(C)[C@@H](C(C)C)C(=O)O[C@H](C(C)C)C(=O)N1C`, the Potency was “inactive”. For `CC[C@@H]1C[C@H]2CC[C@H](O2)[C@H](C)C(=O)O[C@@H](C)C[C@@H]2CC[C@@H](O2)[C@@H](C)C(=O)O[C@H](C)C[C@H]2CC[C@H](O2)[C@H](C)C(=O)O[C@@H](C)C[C@@H]2CC[C@@H](O2)[C@@H](C)C(=O)O1`, the Potency was “inactive”. `CO[C@@H]1[C@@H](O)[C@@H](O[C@H]2CC[C@]3(C=O)C4CC[C@]5(C)[C@@H](C6=CC(=O)OC6)CC[C@]5(O)[C@@H]4CC[C@H]3C2)O[C@@H](C)[C@H]1O[C@@H]1O[C@H](CO[C@@H]2O[C@H](CO)[C@@H](O)[C@H](O)[C@H]2O)[C@@H](O)[C@H](O)[C@H]1O` (stereo not given in full) was tested, and the Potency was “inactive”. With `CN1C(=O)c2ccccc2NC(=O)C1Cc1ccccc1` (stereo not given) the Potency was “inactive”. For `C[C@@](O)(COc1ccc(C#N)cc1)C(=O)Nc1ccc(C#N)c(C(F)(F)F)c1`, the Potency was “inactive”. For `CC12CCC3C(CCC4(O)CC(O)CCC34C=O)C1(O)CCC2C1=CC(=O)OC1` (stereo not given), the Potency was “inactive”. `CC1=C[C@H]2O[C@@H]3[C@H](O)[C@@H](O)[C@](C)([C@@]2(CO)C[C@@H]1O)[C@]31CO1` was tested, and the Potency was “inactive”. `CNC(=O)c1cc(C#N)cc(C)c1NC(=O)c1cc(Br)nn1-c1ncccc1Cl` was tested, and the Potency was “inactive”. With `COC(=O)[C@@]1(C)C(=O)C=C[C@]2(C)c3c(O)cc(C(C)C)cc3[C@H](O)[C@@H](OC(C)=O)C12` (stereo not given in full) the Potency was “inactive”. `C=C1C(=O)OC2/C=C(\COO)CC/C=C(\COC(C)=O)CC(OC(=O)C(C)CC)C12` (stereo not given) was tested, and the Potency was “inactive”. `COC1CC(O[C@H]2CC[C@]3(C=O)C4CC[C@]5(C)[C@@H](C6=CC(=O)OC6)CC[C@]5(O)[C@@H]4CC[C@@H]3C2)OC(C)C1O[C@@H]1O[C@H](CO)[C@@H](O[C@@H]2O[C@H](CO)[C@@H](O)[C@H](O)[C@H]2O)[C@H](O)[C@H]1O` (stereo not given in full) was tested, and the Potency was “inactive”. `COc1cc2c(cc1OC)[C@@]13CCN4CC5=CCO[C@H]6CC(=O)N2[C@H]1[C@H]6[C@H]5C[C@H]43` was tested, and the Potency was “inactive”. For `C=C(C)C(=O)O[C@H]1[C@@H]2[C@H](C)C(=O)O[C@@H]2C[C@@H](C)[C@@H]2C=CC(=O)[C@]21C`, the Potency was “inactive”. `CC(=O)C1CCC2C3CCC4C[C@@H](O)CCC4(C)C3CCC12C` (stereo not given in full) was tested, and the Potency was “inactive”. In the case of `CCCC[N+]1(C)[C@@H]2CC(OC(=O)[C@H](CO)c3ccccc3)C[C@H]1[C@@H]1O[C@@H]12` (stereo not given in full), the Potency is reported as “inactive”.
